Experimental data as given in PubChem BioAssay.

Molecular target: Fibroblast growth factor 2 (Homo sapiens) (UniProt P09038)
Assay: FGF2 binders on small-molecule microarrays, primary screen, biochemical, small-molecule microarray, 635/667 nm fluorescence (AID 1133)
Details: small-molecule microarray binding, FGF2, fluorescence 635/667; higher = more signal

Chain of Fibroblast growth factor 2 (Homo sapiens) (P09038 whole entry, looked up): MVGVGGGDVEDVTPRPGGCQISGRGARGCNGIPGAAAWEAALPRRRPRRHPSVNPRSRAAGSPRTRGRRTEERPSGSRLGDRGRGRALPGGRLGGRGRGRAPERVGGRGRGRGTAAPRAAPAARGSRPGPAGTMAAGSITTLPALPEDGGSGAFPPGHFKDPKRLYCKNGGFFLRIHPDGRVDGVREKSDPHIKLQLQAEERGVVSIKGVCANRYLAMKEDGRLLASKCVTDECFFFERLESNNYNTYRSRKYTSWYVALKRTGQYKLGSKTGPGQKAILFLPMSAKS

SMILES	composite z-score
O=C(NCC(O)CO)[C@]1(Cc2ccccc2)N=C(c2ccc(OCCCO)cc2)O[C@@H]1c1ccccc1 (stereo partly specified)	-0.836
O=C(CS)NCCCCCNC(=O)[C@H]1C[C@H]2C(=O)N3CCC[C@H]3C(=O)N2[C@H]1c1ccc(O)cc1	0.917
COc1cccc([C@H]2N[C@H](C(=O)O)CC[C@@H]2C)c1	-0.0305
CC(C)[Si]1(C(C)C)O[C@@H](c2ccccc2)c2cc(C3CC3)nc(-c3ccc(Oc4ccccc4)cc3)c21	-0.192
CC(=O)Nc1ccc([C@H]2[C@H](C)CC[C@H]3C(=O)N4[C@@H](CC[C@@H](C)[C@@H]4c4ccc(NC(C)=O)cc4)C(=O)N32)cc1	1.25
COc1cc2c(cc1OC)CN(C(=O)[C@@H]1[C@H]3C(=O)O[C@H](c4ccccc4)[C@H](c4ccccc4)N3[C@H](c3ccccc3OCCO)[C@@]13C(=O)Nc1ccccc13)CC2	0.465
[N-]=[N+]=NCc1ccccc1C[C@@]1(C(=O)N2CCOCC2)N=C(c2ccc(OCCCO)cc2)O[C@@H]1c1ccccc1N=[N+]=[N-]	0.267
C=CC[C@]1(C(=O)OC)N=C(c2ccc(OCCCO)cc2)O[C@H]1c1ccccc1CN=[N+]=[N-]	0.172
CO[C@]12C=C(Br)[C@@H](C[C@@H]1c1ccccc1)[C@@]1(CO1)C2=O	0.6
C[C@]1(C(=O)NCc2ccccc2)c2ccccc2C(=O)N(Cc2cc(C(F)(F)F)cc(C(F)(F)F)c2)[C@H]1c1ccc(CO)cc1	1.72

Tested on: not listed separately
Assay: mitochondrial membrane potential change in A549 cells, profiling panel, cell-based, JC-1 fluorescence, basal, 24 h, 100 nL (AID 1138);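 further: A549 lung adenocarcinoma cells under basal conditions with no added stimulus; test concentration not given here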
Details: higher = more signal

SMILES	z-score
C=C(COC)/C(=C/C[C@@H](OC(C)=O)c1cccc(OCCO)c1)c1cc(C(=O)OC)ccc1OC	1.37
CC(C)(C)OC(=O)CC[C@]1(C(=O)NCCN2CCOCC2)N=C(c2ccc(OCCCO)cc2)O[C@H]1c1ccccc1CN=[N+]=[N-]	0.22
CC(=O)NCCCC[C@@H]1NC(=O)[C@@H]2C[C@H](C(=O)NCCCCCCN(C)C)[C@H](c3ccc(O)cc3)N2C1=O	0.543
Cc1ccc(S[C@]2(C(=O)O)CC(=O)N(Cc3ccccc3)[C@@H]2c2ccc(CO)cc2)cc1	1.31
O=C1c2ccccc2[C@](Cc2ccccc2I)(C(=O)NCC(F)(F)F)[C@H](c2ccc(CO)cc2)N1Cc1ccccc1C(F)(F)F	1.67
O=C1OCCC=C[C@H]2OC34C=CCN(Cc5ccccc5)C(=O)[C@H]3N(CCO)C(=O)[C@@H]4C12 (stereo partly specified)	0.252
C=CCNC(=O)[C@H]1[C@@H]2C(=O)O[C@@H](c3ccccc3)[C@@H](c3ccccc3)N2[C@@H](c2ccccc2OCCO)[C@]12C(=O)N(C(=O)OCCOC)c1ccc(C#CCC(C(=O)OC)C(=O)OC)cc12	-1.18
COc1ccc([Si](C)(C)[C@H]2[C@H](CC(=O)N3Cc4ccccc4C[C@H]3CO)O[C@@]3(C(=O)N(Cc4cccc(N5CCOC5=O)c4)c4ccccc43)[C@@H]2C)cc1	2
CC(C)N1CC=CC23O[C@@H]4/C=C\CCCOC(=O)C4[C@H]2C(=O)N(CCO)[C@@H]3C1=O (stereo partly specified)	1.77
CC(C)CN1C(=O)[C@@]2(Cc3ccccc31)c1ccccc1C(=O)N(C1CCCCC1)[C@H]2c1ccc(CO)cc1	-0.269
COc1cccc([C@@H]2[C@@H](C)CC[C@H]3C(=O)N4[C@H](c5cccc(OC)c5)[C@@H](C)CC[C@H]4C(=O)N23)c1	1.55
CO[C@H]1COC(=O)[C@H](Cc2ccccc2)NC(=O)CC=C[C@@H](C)[C@H](OC)COC(=O)CC=C[C@@H]1C	1.64
CO[C@H]1COC(=O)[C@@H](OCc2ccccc2)C=C[C@H](C)[C@@H](OC)COC(=O)[C@H](OCc2ccccc2)C=C[C@@H]1C	1.99
O=C1O[C@@H](c2ccccc2)[C@@H](c2ccccc2)N2[C@@H](c3ccc(O)cc3)[C@]3(C(=O)Nc4ccccc43)[C@@H](C(=O)N3CCN(c4ncccn4)CC3)[C@H]12	0.948
O=C1O[C@@H](c2ccccc2)[C@@H](c2ccccc2)N2[C@@H](c3ccc(O)cc3)[C@]3(C(=O)Nc4ccc(C#CC5(O)CCCCCC5)cc43)[C@@H](C(=O)Nc3nc4ccccc4s3)[C@H]12	-0.901
C=CC[C@]1(C(N)=O)N=C(c2ccc(OCCCO)cc2)O[C@H]1c1ccccc1CN=[N+]=[N-]	0.766
COCCOC(=O)N1C(=O)[C@@]2(c3cc(C#CCCO)ccc31)[C@H](C(=O)N1CCCCCCC1)[C@H]1C(=O)O[C@H](c3ccccc3)[C@H](c3ccccc3)N1[C@@H]2c1ccc(O)cc1	1.65
C=CCOC(=O)[C@@H]1[C@H]2C(=O)O[C@H](c3ccccc3)[C@H](c3ccccc3)N2[C@H](c2ccc(OCCOC(=O)[C@H]3C[C@H]4C(=O)N5CCC[C@H]5C(=O)N4[C@H]3c3ccc(O)cc3)cc2)[C@@]12C(=O)Nc1ccccc12	-1.47

SMILES	z-score
CO[C@H]1COC(=O)CC=C[C@@H](C)COC(=O)[C@@H](C)NC(=O)CC=C[C@@H]1C	1.15
C=CCN1C(=O)[C@@]2(O[C@@H](CCn3cc([C@H](O)c4ccccc4)nn3)[C@H]([Si](C)(C)c3ccc(OC)cc3)[C@H]2C)c2cc(N3CCOC3=O)ccc21	0.899
CCCC/C=C/[C@H]([C@@H](O)Cc1ccccc1)N(CC#Cc1ccccc1)Cc1ccccc1Br	1.03
CCOC(=O)[C@H]1C/C=C/C[C@H](C(=O)OCC)C(=O)O[C@H]2[C@@H](OC)O[C@H](CO)[C@@H](OC(=O)Nc3ccc(Br)cc3)[C@@H]2OC1=O	-2.32
COC(=O)c1c(CC[C@@H](CO)NC(=O)N[C@H](Cn2cc(-c3cncn3C)nn2)C(C)C)oc(C(C)=O)c1C(=O)OC	-0.315
COc1ccc([Si](C)(C)[C@H]2[C@H](CCO)O[C@@]3(C(=O)N(Cc4ccc(N5CCCCC5=O)cc4)c4ccccc43)[C@@H]2C)cc1	1.33
O=C1c2ccccc2[C@](Cc2ccccc2I)(C(=O)O)[C@H](c2ccc(CO)cc2)N1C1CCCCC1	-0.254
CCCNC(=O)[C@@]1(Sc2ccc(C)cc2)CC(=O)N(Cc2ccccc2Cl)[C@@H]1c1ccc(CO)cc1	1.02
O=C(NCC(O)CO)[C@]1(Cc2ccccc2)N=C(c2ccc(OCCCO)cc2)O[C@@H]1c1ccccc1 (stereo partly specified)	0.571
O=C(CS)NCCCCCNC(=O)[C@H]1C[C@H]2C(=O)N3CCC[C@H]3C(=O)N2[C@H]1c1ccc(O)cc1	1.54
COc1cccc([C@H]2N[C@H](C(=O)O)CC[C@@H]2C)c1	-0.14
CC(C)[Si]1(C(C)C)O[C@@H](c2ccccc2)c2cc(C3CC3)nc(-c3ccc(Oc4ccccc4)cc3)c21	1.55
CC(=O)Nc1ccc([C@H]2[C@H](C)CC[C@H]3C(=O)N4[C@@H](CC[C@@H](C)[C@@H]4c4ccc(NC(C)=O)cc4)C(=O)N32)cc1	0.673
COc1cc2c(cc1OC)CN(C(=O)[C@@H]1[C@H]3C(=O)O[C@H](c4ccccc4)[C@H](c4ccccc4)N3[C@H](c3ccccc3OCCO)[C@@]13C(=O)Nc1ccccc13)CC2	0.447
[N-]=[N+]=NCc1ccccc1C[C@@]1(C(=O)N2CCOCC2)N=C(c2ccc(OCCCO)cc2)O[C@@H]1c1ccccc1N=[N+]=[N-]	1.4
C=CC[C@]1(C(=O)OC)N=C(c2ccc(OCCCO)cc2)O[C@H]1c1ccccc1CN=[N+]=[N-]	1.22
CO[C@]12C=C(Br)[C@@H](C[C@@H]1c1ccccc1)[C@@]1(CO1)C2=O	0.704
C[C@]1(C(=O)NCc2ccccc2)c2ccccc2C(=O)N(Cc2cc(C(F)(F)F)cc(C(F)(F)F)c2)[C@H]1c1ccc(CO)cc1	0.195
